# Data published in PubChem BioAssay.
# Where “and” joins values, the source holds several entries; their conditions need not be identical. Identical values can stand only once. Results filed as inconclusive are left out. Calls of active or inactive are those of the source. Unless noted, the rule behind the calls is not given here.
# What was measured:
# [1] = blockers of MitoPT in mitochondria (AID 1580); settings: isolated mitochondria, permeability transition inhibition
# [2] = rescue of PC12 cells from polyQ htt toxicity – LDH release (AID 1610); settings: PC12 mutant huntingtin toxicity, final LDH at 4 uM, stronger effect = lower value
# [3] = compounds altering viability of human ES cells (AID 493140); settings: human embryonic stem cell survival screen; stronger effect = higher value;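 note: cells exposed to compounds for four days before counting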
# [4] = chitosan synthesis blockers in C. neoformans – flow cytometry, Cibacron Brilliant Red staining (AID 1347148); settings: Cryptococcus neoformans chitosan, stronger effect = lower value; at 10 µM unless noted;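 note: compound exposure lasted three days at 37 degrees C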
# [5] = growth inhibition, single agents and combos, HD-MB03, cell-based, BGB or cisplatin IC20 combos, synergistic combos for chromothripsis tumors (AID 1671455; in the data active = inhibition above about 83%;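 note: 0% = vehicle DMSO and 100% = high DMSO as cytotoxic control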); settings: HD-MB03 medulloblastoma cells, stronger effect = higher value
# [6] = growth inhibition, single agents and combos, UWB1.289, cell-based, BGB or cisplatin combos, synergistic combos for chromothripsis tumors (AID 1671456; in the data active = inhibition above about 80%;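 note: cells exposed to compound for four days; 0% = vehicle DMSO and 100% = killing by high DMSO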); settings: UWB1.289 ovarian carcinoma cells, stronger effect = higher value
# [7] = growth inhibition, single agents and combos, LFS_MB_2R, cell-based, cisplatin combos, synergistic combos for chromothripsis tumors (AID 1671457; in the data active = inhibition above about 80%;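 note: cells exposed to compound for four days before readout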); settings: LFS_MB_2R medulloblastoma cells, stronger effect = higher value
# [8] = UWB1.289_BRCA1 ovarian cancer growth, cell-based, BGB or cisplatin combinations (AID 1671459; in the data active = inhibition above about 80%); settings: UWB1.289 BRCA1 ovarian carcinoma, drug combinations, stronger effect = higher value
# [9] = drug combination toxicity in non-malignant astrocytes – cell-based, BGB or cisplatin IC20 combos, cytotoxicity control for chromothriptic childhood tumor combination screen (AID 1671460; in the data active = inhibition above about 80%;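 note: cells exposed to compounds for 96 hours before viability readout; 0% = vehicle and 100% = killing control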); settings: Human astrocytes, viability inhibition, drug combinations, at 0.5 µM, stronger effect = higher value
# [10] = liver-stage malaria parasite load reduction – cell-based, known kinase inhibitor set, luminescence, hepatoma host viability (AID 624392); settings: Plasmodium liver stage in hepatoma cells, luciferase luminescence, concentration not given here; liver cell % of control: measured here: host liver cell viability; parasite % of control: stronger effect = lower value;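 note: infected cells incubated roughly two days before readout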
# [11] = target: ATP-dependent translocase ABCB1 (Homo sapiens) (UniProt P08183); assay: P-glycoprotein substrate transport blockade – cell-based (AID 377; in the data active = fluorescence slope change above about 50%); settings: MDR1-expressing cells, fluorescent substrate accumulation slope; stronger effect = higher value; concentration not given here
# [12] = measured here: combo with BGB at IC20, at 0.5 µM
# [13] = measured here: combo with cisplatin at IC20, at 0.5 µM
# [14] = measured here: inhibition with BGB combination, at 0.05 µM
# [15] = measured here: inhibition with cisplatin combination, at 0.05 µM
# [16] = measured here: combination with cisplatin, at 0.5 µM
# [17] = measured here: combination with cisplatin, at 5 µM
# [18] = BGB combination, concentration series, at 5 µM
# [19] = cisplatin combination, concentration series, at 5 µM
# [20] = measured here: combo with BGB IC20
# [21] = measured here: combo with cisplatin IC20
# Chain of ATP-dependent translocase ABCB1 (Homo sapiens) (P08183 whole entry, looked up): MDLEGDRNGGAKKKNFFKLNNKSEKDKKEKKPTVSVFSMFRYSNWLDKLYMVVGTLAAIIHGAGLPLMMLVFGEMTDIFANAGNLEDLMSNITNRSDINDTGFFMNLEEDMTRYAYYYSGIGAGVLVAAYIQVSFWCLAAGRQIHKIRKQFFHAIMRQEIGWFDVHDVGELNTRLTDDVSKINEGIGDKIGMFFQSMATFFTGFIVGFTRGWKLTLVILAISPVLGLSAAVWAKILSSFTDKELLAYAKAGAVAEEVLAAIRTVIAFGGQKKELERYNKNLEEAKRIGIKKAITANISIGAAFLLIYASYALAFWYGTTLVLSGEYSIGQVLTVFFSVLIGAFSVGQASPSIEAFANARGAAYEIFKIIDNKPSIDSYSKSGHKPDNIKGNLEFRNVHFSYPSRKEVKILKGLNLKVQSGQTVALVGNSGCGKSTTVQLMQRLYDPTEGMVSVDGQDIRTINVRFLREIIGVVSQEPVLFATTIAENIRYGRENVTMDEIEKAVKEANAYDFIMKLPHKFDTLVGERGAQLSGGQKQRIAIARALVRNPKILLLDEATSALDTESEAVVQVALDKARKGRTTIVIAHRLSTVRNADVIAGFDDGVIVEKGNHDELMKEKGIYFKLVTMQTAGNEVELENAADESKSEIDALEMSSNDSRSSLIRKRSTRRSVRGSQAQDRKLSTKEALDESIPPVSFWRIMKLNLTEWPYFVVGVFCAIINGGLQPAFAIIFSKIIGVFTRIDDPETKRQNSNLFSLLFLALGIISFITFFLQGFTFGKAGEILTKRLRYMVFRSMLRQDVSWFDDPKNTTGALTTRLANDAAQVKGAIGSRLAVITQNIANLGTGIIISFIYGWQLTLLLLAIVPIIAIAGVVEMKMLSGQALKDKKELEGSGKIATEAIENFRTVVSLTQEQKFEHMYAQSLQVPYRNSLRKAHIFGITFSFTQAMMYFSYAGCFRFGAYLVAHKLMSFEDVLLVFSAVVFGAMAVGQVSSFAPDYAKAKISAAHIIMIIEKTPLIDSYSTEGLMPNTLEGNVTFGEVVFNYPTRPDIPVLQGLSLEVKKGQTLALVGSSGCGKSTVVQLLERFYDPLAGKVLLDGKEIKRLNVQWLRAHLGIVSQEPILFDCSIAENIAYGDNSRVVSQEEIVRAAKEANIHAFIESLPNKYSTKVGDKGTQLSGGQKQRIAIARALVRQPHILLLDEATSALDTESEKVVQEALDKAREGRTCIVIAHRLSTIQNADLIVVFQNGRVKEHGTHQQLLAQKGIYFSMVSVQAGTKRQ
structure (smiles),measurement,setting,value
CC[C@@H](C(=O)[C@@H](C)[C@@H](O)[C@H](C)[C@@H]1O[C@@H]([C@@H](CC)C(=O)O)CC[C@@H]1C)[C@H]1OC2(C=C[C@@H](O)[C@]3(CC[C@@](C)([C@H]4CC[C@](O)(CC)[C@H](C)O4)O3)O2)[C@H](C)C[C@@H]1C (stereo partly specified),EC50,[1],100 nM (active)
CC(=O)OCC(=O)[C@@]1(O)[C@H](C)CC2C3CCC4=CC(=O)C=C[C@]4(C)[C@@]3(F)[C@@H](O)C[C@@]21C (stereo partly specified),normalised LDH release,[2],0.545
COc1cccc(-c2cc(=O)c3ccccc3o2)c1N,survival,[3],106 (inactive)
same,fold fluorescence,[4],6.5 [at 187.1 µM] (inactive)
O=c1[nH]c(-c2ccc(C(F)(F)F)cc2)nc2c1CSCC2,inhibition,[5]; at 0.5 µM,-8.71% (inactive)
same,inhibition,[5]; [12],-15.3%
same,inhibition,[5]; [13],-8.24%
same,inhibition,[6]; at 0.5 µM,-2.17% (inactive)
same,inhibition,[6]; [14],-13.9%
same,inhibition,[6]; [15],-26.3%
same,inhibition,[7]; at 0.5 µM,-7.37% (inactive)
same,inhibition,[7]; [16],-7.07%
same,inhibition,[7]; [17],-6.53%
same,inhibition,[8]; [18],-5.61%
same,inhibition,[8]; at 0.5 µM,0.36% (inactive)
same,inhibition,[8]; [19],7.32%
same,inhibition,[9],-1.27% (inactive)
same,inhibition,[9]; [20],0.645%
same,inhibition,[9]; [21],-5.26%
CCOC(=O)C1=C(N)Oc2ccc(Br)cc2C1C(C#N)C(=O)OCC (stereo unspecified),fold fluorescence,[4],6.68 [at 122.2 µM] (inactive)
CCc1c2c(nc3ccc(O)cc13)-c1cc3c(c(=O)n1C2)COC(=O)[C@]3(O)CC,inhibition,[5]; at 0.5 µM,99.5% (active)
same,inhibition,[5]; [12],99.5%
same,inhibition,[5]; [13],99.6%
same,inhibition,[6]; at 0.5 µM,74.5% (inactive)
same,inhibition,[6]; [14],31%
same,inhibition,[6]; [15],49.3%
same,inhibition,[7]; at 0.5 µM,13.2% (inactive)
same,inhibition,[7]; [16],48.9%
same,inhibition,[7]; [17],61.9%
same,inhibition,[8]; [18],102%
same,inhibition,[8]; at 0.5 µM,81.6% (active)
same,inhibition,[8]; [19],105%
same,inhibition,[9],90.1% (active)
same,inhibition,[9]; [20],94.5%
same,inhibition,[9]; [21],87%
O=c1cc(-c2cccc3c2Sc2ccccc2S3)oc(N2CCOCC2)c1,inhibition,[5]; at 0.5 µM,-12.6% (inactive)
same,inhibition,[5]; [12],-13%
same,inhibition,[5]; [13],-6.59%
same,inhibition,[6]; at 0.5 µM,-9.95% (inactive)
same,inhibition,[6]; [14],-28.4%
same,inhibition,[6]; [15],-10.7%
same,inhibition,[7]; at 0.5 µM,-22.3% (inactive)
same,inhibition,[7]; [16],-27.3%
same,inhibition,[7]; [17],-42.7%
same,inhibition,[8]; [18],-14.2%
same,inhibition,[8]; at 0.5 µM,-17.9% (inactive)
same,inhibition,[8]; [19],-3.21%
same,inhibition,[9],-40.3% (inactive)
same,inhibition,[9]; [20],-56.7%
same,inhibition,[9]; [21],-32.4%
O=C1NC(=O)C(c2ccccc2[N+](=O)[O-])=C1Nc1ccc(O)c(Cl)c1,fold fluorescence,[4],5.23 [at 139 µM] (inactive)
O=C1Nc2ccc(I)cc2/C1=C/c1cc(Br)c(O)c(Br)c1,survival,[3],109 (inactive)
same,fold fluorescence,[4],4.68 [at 96 µM] (inactive)
CS(=O)c1ccc(-c2nc(-c3ccc(F)cc3)c(-c3ccncc3)[nH]2)cc1 (stereo unspecified),liver cell % of control,[10],87.6% and 90.6% and 97.1%
same,parasite % of control,[10],20.8% (inactive) and 18.7% (inactive) and 25.5% (inactive)
O=C(O)c1ccc(-c2c[nH]c3ncc(-c4ccccc4)cc23)cc1C1CCCC1,liver cell % of control,[10],92%
same,parasite % of control,[10],0.113% (active)
NC(=O)c1ccc2[nH]ccc2c1,liver cell % of control,[10],92.5% and 90.8% and 97.8%
same,parasite % of control,[10],221% (inactive) and 164% (inactive) and 74.7% (inactive)
CCCCC[C@H](O)/C=C/[C@H]1[C@H](O)CC(=O)[C@@H]1C/C=C\CCCC(=O)O,fluorescence slope change,[11],51% (active)
same,survival,[3],66.5 (inactive)
Clc1ccc(-c2nc3sccn3c2/C=N/OCc2ccc(Cl)c(Cl)c2)cc1,fold fluorescence,[4],3.64 [at 114.5 µM] (inactive)
O=C1c2ccccc2-c2n[nH]c3cccc1c23,survival,[3],97.1 (inactive)
same,fold fluorescence,[4],20.5 [at 227 µM] (inactive)
O=Nc1c(-c2c(O)[nH]c3ccccc23)[nH]c2ccccc12,survival,[3],71.6 (inactive)
same,fold fluorescence,[4],9.39 [at 180.3 µM] (inactive)
